# Test results reported in ChEMBL document CHEMBL3988442, “University of Dundee, Small-Polar-MMV Screening Library” (2021).
# About 1,000 (1.4%) of roughly 69,000 compounds showed an effect of 50% or more. The sample as a whole holds a higher share of strong results than the screen did.
# Test system: Leishmania donovani
# Assay: Leishmania intramacrophage assay
# Format: functional, organism-based
# Design: scale not given: in the data most compounds retested in dose-response had high values
structure (smiles),measurement,setting,value
CCOCC1CN(C(=O)Cc2ccccn2)Cc2cn(C)nc21 (stereo unspecified),Percent Effect,"30.3 µM, […]",5.026%
O=C(c1ccco1)N1CCOCC2(C1)CN(c1ccoc1)C(=O)CO2 (stereo unspecified),Percent Effect,"30.3 µM, […]",15.48%
CCn1cnnc1CCNC(=O)C1COc2ccc(OC)cc2C1 (stereo unspecified),Percent Effect,"30.3 µM, […]",15.43%
COc1nn(C)c2c1CCCN(C(=O)c1ccc3ccccc3n1)C2.O=C(O)C(F)(F)F,Percent Effect,"30.3 µM, […]",-11.56%
COc1nn(C)c2c1CCCN(C(=O)c1cccc3cccnc13)C2.O=C(O)C(F)(F)F,Percent Effect,"30.3 µM, […]",75.35%
COc1nn(C)c2c1CCCN(C(=O)c1cccc(C)n1)C2.O=C(O)C(F)(F)F,Percent Effect,"30.3 µM, […]",4.327%
Cc1nc(=O)c2ccccc2n1C1=CCN(CC(=O)N2CCCC2)CC1,Percent Effect,"30.3 µM, […]",66.01%
Cc1nc2ccccc2c(=O)n1CCC(=O)N1CCCC1,Percent Effect,30 µM,19.05%
Cc1nc2ccccc2c(=O)n1CCC(=O)N1CCCCCC1,Percent Effect,30 µM,21.32%
Cc1nc(=O)c2ccccc2n1C1=CCN(CC(=O)NC(C)C)CC1,Percent Effect,"30.3 µM, […]",64.5%
Cc1nnc2n1CCN(CC(=O)NC(C)c1cccc3ccccc13)C2 (stereo unspecified),Percent Effect,"30.3 µM, […]",-27.74%
COCCNC(=O)CN1CC=C(n2c(C)nc(=O)c3ccccc32)CC1,Percent Effect,"30.3 µM, […]",40.79%
CSCCNC(=O)c1ccc(OC2CCN(CC(C)(C)C)CC2)c(Cl)c1,Percent Effect,"30 µM, 30.03 µM",17.7%
COCc1n[nH]c2c1CN(Cc1ccccn1)C2.O=C(O)C(F)(F)F,Percent Effect,"30.3 µM, […]",2.635%
Cc1nc(CN2CC[C@H]3[C@@H]2CCC(=O)N3c2cnn(C)c2)cs1.O=C(O)C(F)(F)F,Percent Effect,"30.3 µM, […]",2.736%
CC(C)(C)C(=O)N1CCN(C(=O)Nc2cnn(CC(F)F)c2)CC1,Percent Effect,"30.3 µM, […]",4.989%
O=C(c1cccnc1)N1CCCC(c2ncncc2-c2ccncc2)C1 (stereo unspecified),Percent Effect,"30.3 µM, […]",1.341%
COCCO[C@H]1CCN(C(=O)c2cnccn2)[C@H]1Cc1ccncc1,Percent Effect,"30.3 µM, […]",54.37%
CCO[C@@H]1CCN(C(=O)c2cnc(C)cn2)[C@@H]1Cc1cnn(C)c1,Percent Effect,"30.3 µM, […]",53.66%
CCO[C@@H]1CCN(C(=O)c2cscn2)[C@@H]1Cc1cnn(C)c1,Percent Effect,"30 µM, 30.03 µM",-2.934%
CCO[C@@H]1CCN(C(=O)N(C)C)[C@@H]1Cc1cnn(C)c1,Percent Effect,"30.3 µM, […]",27.5%
COCCO[C@H]1CCN(C(=O)c2ccc[nH]2)[C@H]1Cc1ccncc1,Percent Effect,"30 µM, 30.03 µM",17.48%
COCCO[C@H]1CCN(C(=O)c2ccsc2)[C@H]1Cc1ccncc1,Percent Effect,"30.3 µM, […]",26.31%
CN(C)S(=O)(=O)N1CC[C@]2(C[C@@H](Oc3cccnc3)CO2)C1.O=C(O)C(F)(F)F,Percent Effect,"30.3 µM, […]",7.751%
Cc1ccc(N2CCCc3sc(C(=O)NCc4ccc(C)o4)nc32)nn1,Percent Effect,"30.3 µM, […]",18.34%
O=C1NCCN1CCNCC1(O)CCCN(CCC2CCCCC2)C1=O (stereo unspecified),Percent Effect,"30.3 µM, […]",17.71%
COCCNCC1(O)CCCN(Cc2ccc(F)c(F)c2)C1=O (stereo unspecified),Percent Effect,"30.3 µM, […]",36.88%
O=C1OCCN1CCNCC1(O)CCCN(CCC2CCCCC2)C1=O (stereo unspecified),Percent Effect,"30.3 µM, […]",27.13%
O=C1N(Cc2ccc(F)c(F)c2)CCCC1(O)CNCC1CCCCC1 (stereo unspecified),Percent Effect,"30.3 µM, […]",62.26%
O=C1N(CCCc2ccccc2)CCCC1(O)CNCC1CCCCC1 (stereo unspecified),Percent Effect,"30.3 µM, […]",36.42%
O=C1N(CCc2ccccc2)CCCC1(O)CNCc1ccc(F)cc1 (stereo unspecified),Percent Effect,"30.3 µM, […]",14.91%
C=C(C)CNCC1(O)CCCN(Cc2ccc(F)c(F)c2)C1=O (stereo unspecified),Percent Effect,"30.3 µM, […]",36.85%
O=C1N(CCCc2ccccc2)CCCC1(O)CNCc1ccccc1 (stereo unspecified),Percent Effect,"30 µM, 30.03 µM",54.86%
O=C1N(CCC2CCCCC2)CCCC1(O)CNCCc1ccccc1 (stereo unspecified),Percent Effect,"30.3 µM, […]",74.42%
Cc1nsc(N2CCc3sccc3C2)n1,Percent Effect,"30.3 µM, […]",14.81%
Cc1cnn(CCCNC(=O)N2CCCCC(N3CCCC3)C2)c1 (stereo unspecified),Percent Effect,"30 µM, 30.03 µM",26.48%
Clc1cccc(OCCCN2CCOC(Cn3cncn3)C2)c1 (stereo unspecified),Percent Effect,30 µM,18.78%
CCCn1cc(CN2CCCC2c2nccc(CN(C)C)n2)cn1 (stereo unspecified),Percent Effect,"30.3 µM, […]",-4.658%
O=C(c1cc(C2CCCCN2C(=O)C2CCC2)n[nH]1)N1CCOCC1 (stereo unspecified),Percent Effect,"30.3 µM, […]",-8.909%
NC(=O)c1ccc(NC(=O)c2ccncc2Cl)cn1,Percent Effect,"30.3 µM, […]",4.641%
NC(=O)c1ccc(NC(=O)c2ccncc2F)cn1,Percent Effect,"30.3 µM, […]",52.29%
CCc1cnccc1C(=O)Nc1ccc(C(N)=O)nc1,Percent Effect,"30.3 µM, […]",-9.48%
COCC(=O)N1CCCCC1c1nc(C)c2c(n1)N(C1CC1)C(=O)CC2 (stereo unspecified),Percent Effect,"30.3 µM, […]",6.342%
c1csc(-c2cc(CN3CCN(c4nccs4)CC3)no2)c1,Percent Effect,"30.3 µM, […]",21.99%
Cc1cc(=O)[nH]cc1C(=O)N1Cc2ccccc2N(C)CC1C (stereo unspecified),Percent Effect,"30.3 µM, […]",-24.09%
Cc1cc(=O)[nH]cc1C(=O)N1CCN(C)c2ccccc2C1,Percent Effect,"30.3 µM, […]",57.95%
Cc1cc(=O)c(C(=O)N2CCN(C)c3ccccc3C2)c[nH]1,Percent Effect,"30.3 µM, […]",-29.42%
COCc1nnc(NC(=O)CN2C(=O)c3ccccc3NC2C(C)C)s1 (stereo unspecified),Percent Effect,"30.3 µM, […]",33.02%
NC(=O)CCCNC(=O)Cc1cccc(I)c1,Percent Effect,"30.3 µM, […]",7.14%
O=C(NC1CC1)NC(c1ccc(F)cc1)C1CC1 (stereo unspecified),Percent Effect,"30.3 µM, […]",4.479%
N#Cc1cccc(N2CCCC3(CN(C(=O)c4ccc[nH]4)CCO3)C2)c1 (stereo unspecified),Percent Effect,"30.3 µM, […]",1.97%
